Consider nine compounds from PubChem BioAssay (NCATS).

Assay [1] in a line: qHTS to identify inhibitors of the type 1 interferon - major histocompatibility complex class I in skeletal muscle: primary screen against the NCATS Pharmaceutical Collection (AID 1347407).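 Note: luminescence of HiBiT knocked into endogenous HLA-B as interferon-induced MHC class I level.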 In short, it runs like this: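 Immortalized human myoblasts (C25cl48) with HiBiT knocked into endogenous HLA-B*08:01 were stimulated with 4.0 ng/ml IFN-beta and treated with compounds ([…] top 46 uM) for 24 hrs at 37 C. HiBiT lytic luminescence read.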

Assay [2] concerns the target Nuclear receptor subfamily 1 group I member 3 (Homo sapiens) (UniProt Q14994). Briefly: qHTS for Constitutive Androstane Receptor (CAR) Agonist screened against the NCATS CANVASS Library (AID 1347373).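 Note: every well also contained 1.5 µM PK11195 alongside the test compound.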 Put shortly: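 Cells were plated and allowed to attach for 4hr, then dosed with compound in an 11-point series alongside 1.5uM PK11195. After 24hr at 37C, viability was measured fluorometrically and CAR-driven CYP2B6 reporter luminescence was recorded.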

A short description of assay [3]: qHTS for Hypoxia signaling pathway (HIF-1) agonists against the NCATS CANVASS Library (AID 1347375). In short, it runs like this:
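Cells plated and rested 5 h, compounds pinned in DMSO across 11 concentrations, incubated 17 h at 37C, loaded with CCF4-AM for 2 h, fluorescence read at 460 and 530 nm, then CellTiter-Glo luminescence measured for viability and normalization.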

Assay [4] is described as follows: 10-beta competent E. coli microbial cell viability qHTS against the NCATS CANVASS Library (AID 1347376). Note: series mostly up to about 46 µM. In short, it runs like this:
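Bacterial suspension diluted to 0.2 OD was dosed with compounds, 11-point series, then held overnight at 37C. BacTiter-Glo reagent was added, and after 20 min at room temperature ATP-dependent luminescence was measured.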

A short description of assay [5]: DH5-alpha competent E. coli microbial cell viability qHTS against the NCATS CANVASS Library (AID 1347377). Put shortly: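 Bacteria were dispensed at 0.2 OD, then compounds were pin-transferred. Plates were incubated overnight at 37C, after which BacTiter-Glo was added and luminescence measured 20 min later.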
Assay [6] is described as follows: qHTS for H2AX Agonists against the NCATS CANVASS Library (AID 1347378). In short, it runs like this: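 CHO-K1 cells (1000/well, overnight at 37C) exposed to compounds at several concentrations for 3 hr at 37C, 0.76% DMSO final. Lysates read by TR-FRET (phospho-H2AX S139 Eu-cryptate antibody / H2AX-d2 antibody) after 24 hr at room temperature; 665/615 nm ratio.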

A short description of assay [7]: qHTS for Inflammasome Signaling Inhibitors: IL-1-beta AlphaLISA screen against the NCATS CANVASS Library (AID 1347379).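 Note: human THP-1 cells primed with LPS then triggered with ATP; secreted IL-1B measured as AlphaLISA emission at 615 nm; lower signal means less IL-1B release which is the wanted effect.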 In short, it runs like this: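 Secreted IL-1B from human THP-1 cells quantified by AlphaLISA 16 hr after compound addition (final up to 57.5 uM). A 1 hr compound pretreatment preceded inflammasome activation with 250 ng/mL LPS plus 1.25 mM ATP (final).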

Assay [8] can be described thus: Inflammasome Signaling qHTS Counterscreen: IL-1-beta AlphaLISA counterscreen against the NCATS CANVASS Library (AID 1347381).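 Note: cell-free check with purified IL-1β in medium and no THP-1 cells; series mostly up to about 57 µM.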 In short, it runs like this: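 Purified IL-1-beta (4 pg/well) + compound, 11-pt conc. series; acceptor beads 6 ug/mL + biotin-Ab 0.6 nM final, 1 h RT; SA-donor 24 ug/ml final, 30 min dark RT; read ex 680/em 615.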
The nature of assay [9]: Cytotoxicity qHTS for assessment of Hepg2 cells membrane integrity screened against the NCATS CANVASS Library (AID 1347387). Put shortly:
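Cells were seeded at 2000 per well and left overnight to attach. Compounds were pin-transferred to give 0.59 nM - 46 uM in an 11-point series and incubated 5 hr at 37C. CytoTox-ONE reagent was added and, after 10 min at room temperature, fluorescence (ex 560, em 590 nm) was read.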

A short description of assay [10]: qHTS for Activators of p53 Stress Response Pathway screened against the NCATS CANVASS Library (AID 1347388). In short, it runs like this: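 p53RE-bla HCT-116 cells (4000/well) were pre-incubated for 5 h, then treated with compound (11 points) for 16 h at 37C. After 2 h with CCF4, the 460/530 nm ratio gave reporter activation; CellTiter-Glo measured viability.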

The nature of assay [11]: qHTS assay for small molecule disruptors of mitochondrial membrane potential screened against the NCATS CANVASS Library (AID 1347389). Note: potency is the fitted concentration of half-maximal effect; nearly all actives have a fitted effect of over 60% in size. Particulars: HepG2 mitochondrial membrane potential, m-MPI red/green ratio, 1.5 h. In short, it runs like this:
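Mitochondrial depolarization in HepG2 cells is scored as a falling aggregate-to-monomer fluorescence ratio after 1 hr compound exposure and 30 min staining with Mito-MPS dye at 37C, each compound tested as an 11-point titration.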

Assay [12] in a line: qHTS for activators of Nrf2/ARE signaling pathway screened against the NCATS CANVASS Library (AID 1347391). Note: nearly all actives have a fitted effect of over 60% in size. In short, it runs like this: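 Beta-lactamase reporter signal, read as 460 and 530 nm emission under 405 nm excitation after 2 h CCF4 loading, reflected ARE activation in HepG2 cells treated 16 h with an 11-point series.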
The nature of assay [13]: qHTS for activators of dead-cell proteases activity screened against the NCATS CANVASS Library (AID 1347392).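 Note: luminescence from protease leaking out of membrane-damaged cells cleaving impermeant substrate; rising signal means more cytotoxicity.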 Put shortly: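 HepG2, 2000 cells/well, 18 h attach; cpd 11-pt, 5 h 37C 5% CO2; CytoTox-Glo (AAF-aminoluciferin) 15 min RT; luminescence read.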
Assay [14] in a line: qHTS for inhibitors of ER calcium dysfunction: SERCaMP assay screened against the NCATS CANVASS Library (AID 1347393).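 Note: series mostly up to about 77 µM; lower secreted reporter signal means inhibitor of ER calcium depletion; nearly all actives have a fitted effect of over 40% in size.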 Put shortly: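 SH-SY5Y GLuc-SERCaMP, 1000 cells/well, 4 h attach; cpd 16 h, 37C/5% CO2; thapsigargin (added as 6x 600 nM) 4 h; coelenterazine; luminescence. Reduced reporter release = ER Ca stabilization.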
Assay [15] can be described thus: Vero-766 cells viability qHTS against the NCATS CANVASS Library: Counterscreen for Zika virus inhibition assay (AID 1347394). Note: nearly all actives have a fitted effect of over 60% in size. Note: potency is the fitted concentration of half-maximal effect. Put shortly: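 Vero 766 cells (1000/well), without Zika virus, were exposed to compounds for 72 h at 37C. Viability was measured by CellTiter Glo luminescence. Media-only wells served as 100% inhibition.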
The nature of assay [16]: Viability qHTS for inhibitors of the SERCaMP assay screened against the NCATS CANVASS Library (AID 1347400). Note: series mostly up to about 92 µM; nearly all actives have a fitted effect of over 70% in size. In short, it runs like this:
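Seed SH-SY5Y-GLuc SERCaMP MJH297 cells at 1000 per well, incubate 4 h, add compounds across an 11-point range, incubate 48 h at 37C, then add CellTiter-Glo and read luminescence.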

Assay [17] in a line: Redox Reaction Profiling qHTS: Assay Interference Panel against the NCATS CANVASS Library (AID 1347401). In short, it runs like this: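 Fluorescence read-out (525 nm excitation, 598 nm emission) at time zero and after 15 min in the dark tracked resorufin formation. Mix: 5 uM resazurin, 200 uM DTT, HEPES pH 7.3 buffer with NaCl.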
The nature of assay [18]: qHTS for Hypoxia signaling pathway (HIF-1) antagonists against the NCATS CANVASS Library (AID 1347374).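 Note: HRE-bla ME-180 cells stimulated with cobalt chloride to stabilize HIF-1alpha; series mostly up to about 38 µM; nearly all actives have a fitted effect of over 60% in size.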 Put shortly: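 Antagonism scored as loss of CoCl2-driven (60 uM stock added) HRE beta-lactamase signal, read by CCF4 FRET at 460/530 nm. Compounds were tested in an 11-point series on ME-180 reporter cells for 17 hrs at 37C, with parallel CellTiter-Glo cytotoxicity.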

Assay [19] in a line: qHTS for Antimalaria activity screened against the NCATS CANVASS Library (AID 1347380).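 Note: Plasmodium falciparum strain Dd2 asexual parasites grown in red blood cells; series mostly up to about 29 µM; nearly all actives have a fitted effect of over 40% in size.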 In short, it runs like this:
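Compounds are titrated over 11 concentrations onto Dd2 parasite cultures (0.3% parasitemia, 2.5% hematocrit). Growth over 72 h at 37C in low oxygen is measured as SYBR Green DNA fluorescence after lysis.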

A short description of assay [20]: qHTS for inhibitors of Wild type Zika virus screened against the NCATS CANVASS Library (AID 1347396).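 Note: ATP luminescence of surviving cells so rescue from viral cell killing; series mostly up to about 46 µM.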 In short, it runs like this:
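Luminescent CellTiter Glo read-out of virus-induced cytotoxicity, 72 h post-infection, in Vero 766 cells. Compounds were tested at 11 concentrations; uninfected, vehicle-treated wells defined 100% inhibition.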

Inconclusive results are not listed. Activity calls are given as the source filed them. Calls come from the whole dose curve; as a rule, active = well fitted curve in the direction sought with a large enough effect; inconclusive = small, poorly fitted or top-dose-only effect, or another doubt; inactive = no such curve, though single readings can be large; an effect the other way counts as inactive or inconclusive.

Nuclear receptor subfamily 1 group I member 3 (Homo sapiens), sequence (Q14994 whole entry, looked up): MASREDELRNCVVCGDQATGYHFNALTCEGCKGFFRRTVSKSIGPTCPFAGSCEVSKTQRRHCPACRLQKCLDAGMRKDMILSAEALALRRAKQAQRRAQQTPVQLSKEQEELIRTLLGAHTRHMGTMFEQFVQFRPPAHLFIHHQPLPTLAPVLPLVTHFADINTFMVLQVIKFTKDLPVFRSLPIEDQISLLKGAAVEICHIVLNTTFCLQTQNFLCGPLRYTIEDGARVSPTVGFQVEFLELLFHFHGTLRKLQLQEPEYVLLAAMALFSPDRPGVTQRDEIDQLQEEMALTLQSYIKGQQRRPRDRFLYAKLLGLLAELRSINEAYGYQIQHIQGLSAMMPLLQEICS

`Nc1ccn(C2CO[C@H](CO)O2)c(=O)n1` (stereo not given in full): in [1], the call was inactive.
As to `Cc1ccc(-n2[nH]c(C)c(N=Nc3cccc(-c4cccc(C(=O)O)c4)c3O)c2=O)cc1C`, the result in assay [1] was inactive.
The same measure, in the same setting: under `Cc1ccccc1C(=O)Nc1ccc(C(=O)N2CCCC(O)c3cc(Cl)ccc32)c(C)c1` (stereo not given) stands “inactive”; under `N[C@H]1CN(c2c(F)cc3c(=O)c(C(=O)O)cn(C4C[C@@H]4F)c3c2Cl)CC12CC2` (stereo not given in full), “inactive”; under `CCn1c(=O)c2c(nc(C=Cc3ccc(OC)c(OC)c3)n2C)n(CC)c1=O`, “inactive”.
In the case of `CC1(C)O[C@@H]2C[C@H]3[C@@H]4CCC5=CC(=O)C=C[C@]5(C)[C@@H]4[C@@H](O)C[C@]3(C)[C@]2(C(=O)CO)O1`, in assay [1], the compound was classed as inactive.
On the same count and under the same terms, the result for `Cc1cn([C@@H]2O[C@H](CO)[C@@H](O)[C@H]2F)c(=O)[nH]c1=O` reads “inactive”.
As to `C=C(C)[C@@H]1CC[C@]2(C(=O)O)CC[C@]3(C)[C@H](CC[C@@H]4[C@@]5(C)CC[C@H](O)C(C)(C)[C@@H]5CC[C@]43C)[C@@H]12`, the compound was called inactive in assay [2], in assay [3], in assay [4], in assay [5], in [6] and in assay [7]. Also, the outcome in [8], in assay [9], in assay [10], in assay [12], in assay [13] and in assay [14] was inactive. Also, the compound was called inactive in assay [16] and in [17]. The values for the Potency in assay [11] and in [15] were 18.6 µM (active) and 33.1 µM (active), respectively.
Consider `O=c1c(O)c(-c2ccc(O)c(O)c2)oc2cc(O)ccc12`, for which the compound was classed as inactive in [2], in assay [18], in assay [3], in assay [6], in assay [7] and in assay [19]. Moreover, the outcome in assay [8], in [9], in [13] and in assay [20] was inactive. In assay [11], the Potency is 23.4 µM (active). In addition, in assay [15], the Potency entry was “inactive”.
